Among the data in PubChem BioAssay are composite z-score and composite Z-score values, retold here.

Molecules are shown by their SMILES. The source made the active and inactive calls.

Assay [1] has as its target Albumin (Bos taurus) (UniProt P02769). The assay is described as follows: compounds binding labelled BSA control protein – biochemical, small-molecule microarray, Alexa647 label, 635/667 nm fluorescence, artefact control for SMM control protein annotation, profiling panel (AID 1118).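 Note: score merges 667 nm emission intensity and signal-to-noise per printed compound spot.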 The settings on record: BSA-A647 binding, fluorescence 635 nm, higher = more signal.
Assay [2] can be described thus: probe aXIP binding to arrayed compounds – biochemical, NeuroSMM set, 635/667 nm fluorescence, primary screen (AID 1119).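 Note: probe is the protein aXip251-270 applied at 1 µg/mL to compound-printed slides; binding of probe to printed compounds measured as 667 nm fluorescence plus signal to noise.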 Conditions: small-molecule microarray, higher = more signal, called active from +8 up or from −8 down.
Assay [3] in a line: probe aNOTCH3 binding on compound microarray – biochemical, small-molecule microarray, 635/667 nm fluorescence, primary screen (AID 1120).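 Note: probe is a biotin-tagged antibody raised against NOTCH3 rather than NOTCH3 protein; score merges spot fluorescence near 667 nm with spot signal to noise.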 Conditions: higher = more signal.
A short description of assay [4]: probe aNOTCH2 binding on compound microarray – biochemical, small-molecule microarray, 635/667 nm fluorescence, primary screen (AID 1121).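 Note: score merges feature fluorescence read at 667 nm with its signal to noise.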 Conditions: higher = more signal.
Assay [5] addresses Carbonic anhydrase 2 (Homo sapiens) (UniProt P00918). The experiment in a line: compounds binding carbonic anhydrase 2 – biochemical, small-molecule microarray, Alexa647-labelled CAII, profiling panel (AID 1122). Conditions: CAII-A647 binding fluorescence, higher = more signal.
A short description of assay [6]: COS7 lysate on small-molecule microarray, probe aHis, 635 nm (AID 1123).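 Note: z-score combines 667nm fluorescence intensity with signal-to-noise per printed compound spot.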 Conditions: COS7 cell lysate, fluorescence, higher = more signal.
Assay [7] is described as follows: probe aLAP1 signal on lysate-treated microarray – cell lysate, small-molecule microarray, COS7 lysate, primary screen (AID 1124).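 Note: lysate comes from COS7 cells expressing LAP1 and is applied at 0.3 µg/mL; score merges spot fluorescence near 667 nm with signal-to-noise over triplicate slides.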 The settings on record: probe aLAP1, fluorescence, higher = more signal.
Assay [8] deals with Sam68 (KHDRBS1). The experiment in a line: compounds binding KHDRBS1 protein – biochemical, small-molecule microarray, 635 nm fluorescence, primary screen (AID 1125).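 Note: score merges 667 nm channel intensity with signal to noise over triplicate slides.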 The settings on record: higher = more signal.
The test system of assay [9] is Chordin-like protein 2 (CHRDL2). The assay is described as follows: compounds binding chordin-like 2 – biochemical, small-molecule microarray, 635 nm fluorescence, primary screen (AID 1126).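 Note: printed compound slides probed with Chrdl2 protein at 4 µg/mL for 1 h at 4 C; score merges 667 nm emission intensity with signal to noise over three replicate slides.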 Conditions: fluorescence 635 nm, higher = more signal.
Assay [10] concerns the target Concanavalin-A (Canavalia ensiformis) (UniProt P02866). The experiment in a line: compounds binding concanavalin A lectin – biochemical, small-molecule microarray, Alexa647 label, 635 nm, artefact control for SMM control protein annotation, primary screen (AID 1127).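 Note: z combines 667 nm emission intensity with signal-to-noise across three replicate slides.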 The settings on record: ConA-A647 binding fluorescence, higher = more signal.

Sequence of Albumin (Bos taurus) (P02769 whole entry, looked up): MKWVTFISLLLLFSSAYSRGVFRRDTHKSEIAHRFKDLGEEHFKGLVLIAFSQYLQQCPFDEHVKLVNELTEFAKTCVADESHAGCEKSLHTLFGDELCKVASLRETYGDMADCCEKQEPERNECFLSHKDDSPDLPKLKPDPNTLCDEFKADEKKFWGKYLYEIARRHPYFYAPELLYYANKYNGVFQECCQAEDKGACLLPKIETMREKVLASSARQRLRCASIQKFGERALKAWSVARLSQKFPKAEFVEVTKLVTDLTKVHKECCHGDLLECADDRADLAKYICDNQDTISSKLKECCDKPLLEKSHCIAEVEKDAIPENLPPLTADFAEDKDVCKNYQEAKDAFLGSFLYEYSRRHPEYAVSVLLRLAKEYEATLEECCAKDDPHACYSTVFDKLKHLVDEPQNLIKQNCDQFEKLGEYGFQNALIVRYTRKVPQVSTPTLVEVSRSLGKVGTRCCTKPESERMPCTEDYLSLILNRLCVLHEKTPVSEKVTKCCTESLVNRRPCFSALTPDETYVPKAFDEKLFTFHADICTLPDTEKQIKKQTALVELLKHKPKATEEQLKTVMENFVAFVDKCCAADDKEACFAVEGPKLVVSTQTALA
Sequence of Concanavalin-A (Canavalia ensiformis) (P02866 whole entry, looked up): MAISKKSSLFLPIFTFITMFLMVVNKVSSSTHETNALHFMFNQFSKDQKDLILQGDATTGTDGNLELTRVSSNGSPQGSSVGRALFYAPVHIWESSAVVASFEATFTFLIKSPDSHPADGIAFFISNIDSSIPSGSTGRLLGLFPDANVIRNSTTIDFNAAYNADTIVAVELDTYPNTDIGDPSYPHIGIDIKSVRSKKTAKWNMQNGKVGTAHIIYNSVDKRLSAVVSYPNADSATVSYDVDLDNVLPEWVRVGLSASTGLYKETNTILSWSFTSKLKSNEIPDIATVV

Consider `C=CC[C@]12N=C(c3ccc(OCCCO)cc3)O[C@H]1c1ccccc1N(CCC)C2=O`, for which the composite z-score was -0.0791 in [1]; 0.467 in [3]; 0.14 in assay [4]; 0.705 in assay [5]; 2.85 in assay [6]; 0.674 in [7]. The composite z-score in assay [8] was determined as 1.29; in assay [9] it was 1.2; in assay [10], 1.09. In addition, the composite Z-score in assay [2] is 1.91 (inactive).
Take `C[C@]1(C(=O)NC2CC2)c2ccccc2C(=O)N(Cc2cc(F)cc(C(F)(F)F)c2)[C@H]1c1ccc(CO)cc1`: the composite z-score in [1] is -0.1; in assay [3], -0.368; in assay [4], -0.164; in assay [5], 0.759; in [6] it was 2.23; in assay [7], 0.522. For the same compound, the composite z-score in assay [8] is -0.0456; in assay [9], -1.61; in assay [10], -0.0372. Further, the composite Z-score in assay [2] is 0.004 (inactive).
As for `Cc1ccc(S[C@]2(C(=O)NCc3ccccc3)CC(=O)N(Cc3ccccc3Cl)[C@@H]2c2ccc(CO)cc2)cc1`, the composite z-score in assay [1] was -0.447; in [3] it was -0.511; in assay [4], -0.149; in [5], 0.762; in [6], 0.397; in assay [7], 0.197. The composite z-score in assay [8] was 0.472; in [9], -0.78; in [10], 0.439. In addition, in assay [2], the composite Z-score was -0.608 (inactive).
Turning to `COC(=O)[C@@]1(Cc2ccc(F)cc2)[C@H]2c3cc(C(=O)N4CCCC4)n(CCc4c[nH]c5cc(F)ccc45)c3C[C@H]2CN1C(=O)c1ccccc1`, the composite z-score in assay [1] is 0.978; in assay [3], 1.05; in [4] it was 0.488; in assay [5] it was 0.767; in assay [6], 2.76; in assay [7] it was 0.202. Further, the composite z-score in assay [8] was 1.33; in assay [9] it was 0.212; in [10], 1.03. Further, in [2], the composite Z-score is 0.905 (inactive).
With `[N-]=[N+]=Nc1ccccc1C[C@@]1(C(=O)NCC(O)CO)N=C(c2ccc(OCCCO)cc2)O[C@@H]1c1ccccc1N=[N+]=[N-]` (stereo not given in full), the composite z-score worked out at 0.874 in [1]; 0.204 in assay [3]; 0.0124 in [4]; 0.78 in assay [5]; 2.25 in assay [6]; 1.26 in [7]. Besides, the composite z-score in [8] is 1.12; in [9] it was -0.802; in assay [10] it was 0.902. In addition, in [2], the composite Z-score was -0.213 (inactive).
`CO[C@H]1O[C@H](CO)[C@@H](OC(=O)Nc2cccc(F)c2)[C@H](OC(=O)c2cc3ccccc3[nH]2)[C@H]1OC(=O)c1cc2ccccc2[nH]1`: the composite z-score in assay [1] is 0.467; in assay [3], -0.0048; in [4], -0.132; in [5], 0.209; in [6], 0.799; in [7] it was 0.337. The composite z-score in [8] is -0.537; in assay [9] it was -0.332; in assay [10] it was -0.732. Further, the composite Z-score in [2] is -0.0925 (inactive).
On to `CCCCC=C[C@@H](NC(=O)C(C)(C)C)c1ccccc1`, for which the composite z-score in [1] was 0.743; in [3], 0.259; in assay [4] it was -0.0769; in assay [5], 0.509; in assay [6], -0.0783; in assay [7], 0.983. In addition, the results for the composite z-score in assay [8], in assay [9] and in assay [10] were 1.09, -0.264 and 1.04, respectively. The composite Z-score in [2] is -0.424 (inactive).
Take `CCCC1(C(=O)OC)C=C2C(=C(C(C)C)C(=O)C2C)CN1` (stereo not given): the composite z-score was 0.844 in assay [1]; -0.0288 in assay [3]; 0.0788 in assay [4]; 0.0703 in assay [5]; 0.614 in assay [6]; 0.976 in assay [7]. For the same compound, the composite z-score is -1.36 in assay [8], -0.454 in assay [9] and -0.981 in [10]. Moreover, the composite Z-score in assay [2] is 0.382 (inactive).
`COc1ccc(C(O)C2C=CC3C(=O)N(c4ccccc4)C(=O)C3N2Nc2ccccc2F)c2ccccc12` (stereo not given): the composite z-score came out at 0.968 in [1]; 0.785 in [3]; 0.579 in assay [4]; 0.762 in [5]; 2.23 in assay [6]; 1.34 in assay [7]. In addition, the composite z-score in assay [8] was 1.3; in [9], -0.316; in [10], 1.21. For the same compound, the composite Z-score in assay [2] was 0.882 (inactive).
Regarding `COCCOC(=O)N1C(=O)[C@@]2(c3cc(C#CCC(C(=O)OC)C(=O)OC)ccc31)[C@H](C(N)=O)[C@H]1C(=O)O[C@H](c3ccccc3)[C@H](c3ccccc3)N1[C@@H]2c1ccccc1OCCO`, the composite z-score was 0.653 in assay [1]; -0.0565 in assay [3]; 0.201 in assay [4]; 0.593 in assay [5]; 0.882 in [6]; -0.155 in [7]. For the same compound, the values for the composite z-score in [8], in [9] and in assay [10] were 1.32, 1.1 and 1.15, respectively. The composite Z-score in [2] is -0.145 (inactive).
Regarding `CCCCC(=C=CC[C@@H](O)c1ccc(OCCO)cc1)CCO`, the composite z-score in assay [1] was 0.543; in [3], -0.0947; in assay [4], -0.12; in assay [5], 0.755; in [6], 1.46; in assay [7], 0.145. Besides, the composite z-score in assay [8] was 0.118; in assay [9] it was -0.346; in [10] it was -0.321. Further, the composite Z-score in [2] was 0.742 (inactive).
As to `COC(=O)C1=CC(CCCO)=CC(c2ccc(CN3CCCC3)cc2)N(C)C=C1C(=O)OC` (stereo not given), the composite z-score in assay [1] was 0.935; in assay [3], -0.105; in [4], 0.0334; in assay [5], 0.866; in [6], 1.72; in assay [7], 0.181. The composite z-score in [8] is 1; in assay [9], 0.164; in [10] it was 0.361. The composite Z-score in assay [2] is 1.22 (inactive).
Consider `COc1ccc([Si](C)(C)[C@H]2[C@H](CC(=O)N(CCO)Cc3ccccc3)O[C@@]3(C(=O)N(Cc4cccc(N5CCCCC5=O)c4)c4ccccc43)[C@@H]2C)cc1`, for which the composite z-score in assay [1] is 0.124; in assay [3] it was 0.401; in assay [4], -0.131; in assay [5] it was 0.235; in assay [6], 0.681; in assay [7], 0.825. The composite z-score in assay [8] is 0.732; in assay [9], 0.877; in assay [10], 0.72. In [2], the composite Z-score was 1.12 (inactive).
As to `COc1cc(Cc2cc3c(c(-c4ccccc4)n2)[Si](C(C)C)(C(C)C)OC3)cc(OC)c1OC`, the composite z-score was -1.25 in assay [1]; -0.0682 in assay [3]; -0.0028 in assay [4]; 0.153 in [5]; -0.317 in assay [6]; -0.27 in assay [7]. Besides, the values for the composite z-score in assay [8], in assay [9] and in assay [10] were -1.26, 0.296 and -0.264, respectively. The composite Z-score in assay [2] is 0.23 (inactive).
